High-throughput results from PubChem.
Cycloheximide cs – Cycloheximide Counterscreen for Small Molecule Inhibitors of Shiga Toxin. cell reporter, cycloheximide protein synthesis inhibition counterscreen. AID 2314, 2010. 300,000 compounds, 12% hits. max response, %; in the data active means max response mostly above about 13%, no sharp cut-off; inactive means mostly below about 14%; further: read at 38.3 µM for the half of the compounds with a filed dose; 0% is about no effect
Shiga toxin inh – A qHTS for Small Molecule Inhibitors of Shiga Toxin. Vero cells, Shiga toxin protein synthesis inhibition reporter. inhibition, % at 38.7 µM. 290,000 compounds, 9.2% hits. AID 2315, 2010; in the data active means inhibition mostly above about 28%, no sharp cut-off; inactive means mostly below about 43%; further: 0% is about no effect
Pf growth 48h – Primary qHTS for delayed death inhibitors of the malarial parasite plastid, 48 hour incubation. P. falciparum luciferase growth in erythrocytes, 48 h. Potency, µM (doses to about 28.7 µM), for inactives: at the top dose activity change, negative = inhibition, most hits filed as inhibitors. 310,000 compounds, 5.9% hits; further: potency means the concentration at half of the fitted maximal effect; on the % scale 0 is the no-effect control and ±100 the full control effect
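First compound was added to culture medium, then infected red cells at 0.1% parasitemia and 2% hematocrit (final). After incubation at 37 C under 5% CO2, luciferase detection reagent was dispensed and light output recorded.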
LmPK inh – qHTS Assay for Inhibitors of Leishmania Mexicana Pyruvate Kinase (LmPK); Q27686; purified LmPK, Kinase-Glo ATP luminescence, 1 h; Potency, µM (highest dose often 57.5 µM), for the others: at the top dose activity change, negative = inhibition, usual class: inhibitors; 290,000 compounds, 0.37% hits; further: potency means the concentration at half of the fitted maximal effect; on the % scale 0 is the no-effect control and ±100 the full control effect
Target sequence (Q27686 whole entry, looked up): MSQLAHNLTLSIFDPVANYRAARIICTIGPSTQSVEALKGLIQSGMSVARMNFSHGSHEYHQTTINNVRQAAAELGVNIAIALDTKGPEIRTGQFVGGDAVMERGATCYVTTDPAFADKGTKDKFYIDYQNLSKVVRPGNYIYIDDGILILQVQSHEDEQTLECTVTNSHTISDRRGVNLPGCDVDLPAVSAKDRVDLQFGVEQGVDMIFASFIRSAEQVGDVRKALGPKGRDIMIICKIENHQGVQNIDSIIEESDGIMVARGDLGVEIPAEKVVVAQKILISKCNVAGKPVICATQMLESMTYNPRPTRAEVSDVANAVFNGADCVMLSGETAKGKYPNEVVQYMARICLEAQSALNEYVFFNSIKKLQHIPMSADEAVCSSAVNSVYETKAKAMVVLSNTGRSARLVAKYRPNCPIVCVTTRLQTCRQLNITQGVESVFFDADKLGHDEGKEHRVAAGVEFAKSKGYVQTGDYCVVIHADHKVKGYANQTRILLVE
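Pyruvate kinase activity monitored as ATP production (luciferase luminescence). Conditions: 0.1 nM enzyme, 0.5 mM PEP, 0.1 mM ADP, 1 h, RT; normalized against uninhibited and no-enzyme wells.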
Pf growth 96h – Primary qHTS for delayed death inhibitors of the malarial parasite plastid, 96 hour incubation. P. falciparum luciferase reporter growth, 96 h. Potency, µM (doses to about 28.7 µM), without a hit: at the highest dose activity change, negative = inhibition, hits mostly inhibitors. 320,000 compounds, 6.9% hits. AID 504834, 2011; further: potency means the concentration at half of the fitted maximal effect; on the % scale 0 is the no-effect control and ±100 the full control effect
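Infected RBCs, 2% Hct / 0.05% parasitemia final; luciferase-reporter P. falciparum; cpd 96 h, 37 C, 5% CO2; luciferase detection reagent; luminescence.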
* hit, by the source's call; i = inactive; u = inconclusive; x = not tested or not shown; + = active, no number; [ ] = another dose, or the depositor's remark. Shown are actives, neighbours in structure and some others; about 22% of the full set was active somewhere. Unless noted, the call rests on the fitted dose curve; in most records, active means well fitted inhibition curve with a large enough effect; inconclusive means small, poorly fitted or top-dose-only effect, or another doubt; inactive means no such curve, though single readings can be large or run the other way.

SMILES	Cycloheximide cs	Shiga toxin inh	Pf growth 48h	LmPK inh	Pf growth 96h
CC(=O)Nc1ccc(S(=O)(=O)N(Cc2cccnc2)Cc2cc3ccc(C)cc3[nH]c2=O)cc1	-6	-4	u	-1%	u
COc1cccc(C(=O)NCCSc2ccc(F)cc2)c1	39*	57*	154%	-9%	99%
O=C(c1ccccc1)c1ccc(OCC(O)CN2CCN(S(=O)(=O)N3CCCCC3)CC2)cc1 (centres undefined)	-4	-6	x	5%	5.2µM*
CN(C)c1ccc(NC(=O)COC(=O)Cn2nnc3ccccc32)cc1	0	-9	17%	-1%	69%
Cc1cccc(-n2ncc3c(NCCN4CCOCC4)ncnc32)c1	2	-5	0%	-3%	-18%
O=C(Nc1ccccc1)Nc1cnccn1	15	24*	6%	-9%	59%
Oc1ccc2ccccc2c1/C=N/Nc1ccccc1	3	3	-10%	1%	u
c1ccc(Cc2nnc3sc(C4COc5ccccc5O4)nn23)cc1 (centres undefined)	0	1	-7%	-3%	u
O=C(O)c1cccc(N2C(=O)CSC2=S)c1	19*	37	x	1%	5.9µM*
O=C(CN(Cc1ccco1)S(=O)(=O)c1ccccc1)N/N=C/c1ccccc1C(=O)O	6	32	-3%	-9%	u
COc1ccc(N/N=C/c2c(C(=O)O)ccc3ccccc23)cc1	22*	27*	2.6µM*	1%	7.4µM*
CC(C)OP(=O)(c1ccc(N(C)C)cc1)C(O)c1ccccc1F (centres undefined)	-1	6	-2%	-6%	-7%
COc1ccc(C(C(=O)NC(C)(C)C)N(C(=O)CCC(=O)Nc2cc(C)on2)c2c(C)cccc2C)cc1 (centres undefined)	-2	3	u	-1%	4%
CCN(Cc1nc2ccccc2c(=O)[nH]1)Cc1cc(=O)oc2cc(OC)ccc12	-5	-47	u	-1%	x
COc1ccccc1OCc1nnc(SCC(=O)N2CCCCC2)o1	-1	-10	-3%	2%	-5%
COC(=O)[C@H]1[C@H]2C[C@@H]3c4[nH]c5cc(OC)ccc5c4CCN3C[C@H]2C[C@@H](OC(=O)c2ccc(N)cc2)[C@@H]1OC	-3	-6	12µM*	1%	13µM*
COc1ccc(C(=O)C2CCCN(C(=O)C3=CCCC3)C2)c(C)c1 (centres undefined)	-2	-18	-11%	-2%	u
NNc1ccc(S(=O)(=O)N2CCCCC2)cn1	-7	-10	u	0%	5%
O=C(NCCC1=CCCCC1)c1cnccn1	20*	42	111%	2%	x
COc1cc(/C=C(/C#N)c2nc3ccccc3[nH]2)ccc1OCC(=O)Nc1ccccc1C	-4	-20	u	1%	1.5µM*
C=CCNc1nc(Cl)nc(Nc2cc(Cl)ccc2OC)n1	-3	-11	-4%	-3%	-10%
C=CCN(c1ccc(C(=O)NCCc2ccccc2)cc1)S(C)(=O)=O	40*	44	x	5%	74%
CCN(CC)c1ccc2cc(-c3nc4ccccc4[nH]3)c(=O)oc2c1	49*	81*	134%	-4%	214%
Cc1nc(NC(=S)NC(=O)c2ccccc2)sc1C	39*	69*	0%	-11%	114%
Cc1ccc(CCC(=O)Nc2ccccc2C(=O)O)o1	26*	59*	41%	-16%	-30%
SMILES	Cycloheximide cs	Shiga toxin inh	Pf growth 48h	LmPK inh	Pf growth 96h
COc1ccc(NS(=O)(=O)c2cc3c(cc2C)N(C(C)=O)CCO3)cc1OC	-2	5	9%	0%	21%
CCC(C(=O)NCCCN(CC)Cc1ccccc1)n1nc(C)c2sc3ccccc3c2c1=O (centres undefined)	3	-2	10µM*	0%	41%
C/C(=C\C(=O)OCCCCCCCCC(=O)O)C[C@@H]1OCC(C[C@H]2O[C@H]2[C@@H](C)[C@H](C)O)[C@@H](O)[C@H]1O (some centres undefined)	1	-5	x	x	x
COc1ccc(NCC(=O)N/N=C2\CCc3ccccc32)cc1	29*	66*	u	2%	u
COc1ccc(Cl)cc1C(=O)Nc1ccccc1N1CCN(C(=O)C(C)C)CC1	-8	-19	5.9µM*	2%	5.2µM*
Cc1sc(NC(=O)CN(Cc2ccc(F)cc2)C(=O)C(C)(C)C)c(C(N)=O)c1C	-1	13	-23%	-1%	7.4µM*
CC(Sc1nnc(-c2ccccc2Br)n1-c1cccc(C(F)(F)F)c1)C(N)=O (centres undefined)	0	-3	-8%	2%	0%
N=C1C(c2nc3ccccc3[nH]2)=C(O)CN1c1ccccc1	10	19	x	4%	4%
CCOc1ccc(C(=O)OCC(=O)NC2CCCCCCC2)cc1	x	x	28%	x	41%
COc1ccc2ccccc2c1/C=N/Nc1ccc(Cl)c(C(=O)O)c1	15	56*	-11%	14%	u
O=C(Oc1ccc(Cl)c2cccnc12)N1CCOCC1	-2	-9	20%	-10%	u
CC1CCCN(C(=O)c2ccncc2)C1 (centres undefined)	-2	3	12%	0%	x
COc1ccc(CCNC(=O)c2cnc(C)cn2)cc1	14	18	u	-6%	u
O=C(NC1CCCCC1)C(c1ccc2ncccc2c1)N(Cc1ccccc1)C(=O)c1cccs1 (centres undefined)	-2	1	10µM*	3%	u
COc1ccccc1CNC(=O)CCC(=O)N1Cc2cccc(OC)c2Oc2ncccc21	-4	8	0%	-3%	9.3µM*
N=Cc1c(O)n(-c2ccc(C34CC5CC(CC(C5)C3)C4)cc2)c(=O)[nH]c1=O	48*	27*	35%	6%	44%
Cc1ccccc1N(C(=O)c1snc(C(N)=O)c1N)C(C(=O)NC1CCCC1)c1ccco1 (centres undefined)	-3	2	u	3%	339%
CC(C)(C)NC(=O)CCSc1nnc(-c2ccco2)o1	27*	37	51%	4%	4%
CCc1nc(SCC(=O)Nc2cccc(C(F)(F)F)c2)c2c(=O)n(C)c(=O)n(C)c2n1	-3	-9	9.3µM*	0%	u
COC(=O)C1[C@@H](OC)C(OC(=O)COc2ccc(OC)cc2)C[C@@H]2CN3CCc4c([nH]c5cc(OC)ccc45)[C@H]3C[C@H]12 (some centres undefined)	x	x	8.5µM*	x	6.7µM*
COc1cc(OC)cc(C(=O)Oc2ccc(/C=N/Nc3nc4ccccc4s3)cc2OC)c1	48*	124*	-32%	-2%	-101%
CC(=O)c1cccc(N(C(=O)CNC(=O)c2ccco2)C(C(=O)NC2CCCC2)c2ccncc2)c1 (centres undefined)	-7	6	6%	-7%	16%
Cc1nn(C)c(C)c1CCC(=O)O	1	-15	28%	-1%	i
O=c1[nH]c(=O)n(-c2ccc(Br)cc2)c(O)c1C=NC(CO)(CO)CO	-2	-2	u	2%	0%
COc1ccc(-n2c(SCC(=O)NNC(=O)c3ccc(C)cc3)nnc2-c2ccncc2)cc1	0	-11	3%	-2%	29%
SMILES	Cycloheximide cs	Shiga toxin inh	Pf growth 48h	LmPK inh	Pf growth 96h
COc1ccc(-c2cc([C@H]3[C@H]4C=CC[C@@H](C)[C@@H]4C(=O)N3Cc3ccccc3)ccc2F)cc1OC	22*	61*	u	-6%	u
O=C(Nc1ccccc1)c1ccc(S(=O)(=O)N2CCC(C(=O)O)CC2)cc1	11	-32	9%	-10%	-23%
Cc1cc(C)cc(N(CCC(=O)Nc2nnc(C)s2)S(=O)(=O)c2ccc(Cl)cc2)c1	-2	-4	u	2%	u
Cc1ccc2c(c1)cc(CN(Cc1cccnc1)C(=O)NCc1ccccc1)c1nnnn12	-2	11	-29%	0%	u
O=[N+]([O-])c1ccc(N2CCN(c3ccccc3O)CC2)c(Cl)c1	48*	133*	u	2%	u
COc1cc(/C=N/Nc2nc3ccccc3s2)ccc1OC(=O)c1ccccc1F	43*	+	-27%	-7%	u
Cc1cc(C)n2cc(CSCc3ccco3)nc2n1	-2	-11	2%	2%	3%
